Experimental data as given in PubChem BioAssay.
“And” between values parts separate entries of the source, which are not always exact repeats. Identical values can stand only once. Inconclusive results are not listed. The source made the active and inactive calls.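 The calls were made as follows, unless noted: active = normalized viability below 100% at a tested concentration; inactive = the rest.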

Legend:
[1] = growth inhibition of DIPG glioma cells, dose response, cell-based, SU-DIPG-XVII, MIPE5.0, CellTiter-Glo, qHTS (AID 1347060; cut-off not given, nearly all actives have AC50 up to about 26 µM;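 as to AC50: cells exposed to compound for 48 hours before viability readout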); conditions: SU-DIPG-XVII viability, CellTiter-Glo ATP luminescence
[2] = growth inhibition of DIPG glioma cells, dose response, cell-based, JHH-DIPG-1, MIPE4.0, CellTiter-Glo, qHTS (AID 1347062; cut-off not given, nearly all actives have AC50 up to about 27 µM;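 as to AC50: cells exposed to compound for two days before readout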); conditions: JHH-DIPG-1 viability, CellTiter-Glo ATP luminescence
[3] = growth inhibition of DIPG glioma cells, dose response, cell-based, SU-DIPG-IV, MIPE4.0, CellTiter-Glo, qHTS (AID 1347063; cut-off not given, nearly all actives have AC50 up to about 30 µM;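 also: compound exposure lasted 48 hours before the viability readout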); conditions: SU-DIPG-IV viability, CellTiter-Glo ATP luminescence
[4] = growth inhibition of DIPG glioma cells, dose response, cell-based, SU-DIPG-XIII, MIPE5.0, CellTiter-Glo, qHTS (AID 1347064; cut-off not given, nearly all actives have AC50 up to about 23 µM;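 as to AC50: cells exposed to compound for 48 hours before the viability read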); conditions: SU-DIPG-XIII viability, CellTiter-Glo ATP luminescence
[5] = viability loss in pontine glioma line – cell-based, SU-DIPG-XXV, MIPE5.0, CellTiter-Glo, qHTS, dose response (AID 1347065; cut-off not given, nearly all actives have AC50 up to about 26 µM;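 also: cells exposed to compound for 48 hours before ATP readout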); conditions: CellTiter-Glo ATP luminescence
[6] = JHH-DIPG-1 glioma cell viability, MIPE5.0 library, CellTiter-Glo luminescence, qHTS (AID 1347067; cut-off not given, nearly all actives have AC50 up to about 26 µM;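 also: cells exposed to compound for 48 hours before readout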); conditions: JHH-DIPG-1 glioma viability, CellTiter-Glo ATP luminescence
[7] = SU-DIPG-XXV glioma cell viability, MIPE5.0 library, qHTS (AID 1347068; cut-off not given, nearly all actives have IC50 up to about 30 µM;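 as to IC50: cells exposed to compound for 48 hours before viability readout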)
[8] = sensitizers of A549 cells to miR-34 induction, primary screen, imaging, A549 dox-inducible miR-34, nuclei and caspase counts (AID 1347080;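 active = compounds whose cell count with miR-34 switched on is under 0.7 times the count with it off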); conditions: A549 miR-34 inducible, Hoechst nuclei count, 48 h
[9] = survival rescue of mitochondrial mutant cells in low glucose, primary screen, MELAS cybrids, Rieske KO mouse fibroblasts, CellTiter-Glo (AID 1508586;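 active = mean z-score across replicates of 1.96 or higher in either the MELAS or the Rieske mutant cell line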;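 also: z relative to plate mean and SD of compound and empty wells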)
[10] = SU-DIPG-VI glioma cell viability, MIPE4.0 library, CellTiter-Glo luminescence, qHTS (AID 1347066; cut-off not given, nearly all actives have AC50 up to about 30 µM;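 also: cells exposed to compound for 48 hours before readout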); conditions: CellTiter-Glo ATP luminescence
[11] = ovarian cancer cell viability with rucaparib, profiling panel, oncology-focused library, rucaparib conditional (AID 1508598); conditions: patient-derived ovarian cancer cells, CellTiter-Glo viability, 144 h, stronger effect = lower value
[12] = stronger effect = lower value, cell number ratio, induced over uninduced
[13] = measured here: relative caspase fold change +Dox/-Dox
[14] = measured here: total cells with miR-34 induction, stronger effect = lower value
[15] = measured here: total cells without miR-34 induction

CNC(=O)c1nn(C)c2c1C(C)(C)Cc1cnc(Nc3ccc(N4CCN(C)CC4)cc3)nc1-2
-3.65: z-score ([9]; Rieske KO mouse fibroblast survival, CellTiter-Glo 72 h)
inactive: fold change [8, 12] 1.12
1220: cell count [8, 14]
0.794: fold change [8, 13]
active: AC50 [1] 5.9 µM | AC50 [2] 2.35 µM | AC50 [3] 14.8 µM | AC50 [4] 6.61 µM | AC50 [5] 2.35 µM | AC50 [6] 8.33 µM | IC50 [7] 9.34 µM | z-score ([9]; MELAS cybrid survival, CellTiter-Glo 48 h, stronger effect = higher value) 4.48
1090: cell count [8, 15]

O=C1NC(=O)/C(=C/c2ccc3c(c2)OC(F)(F)O3)S1
inactive: outcome [1] | outcome [2] | outcome [3] | outcome [4] | outcome [5] | outcome [6] | outcome [7] | fold change [8, 12] 0.88 and 0.952
8070 and 5980: cell count [8, 14]
1.16 and 0.645: fold change [8, 13]
9160 and 6280: cell count [8, 15]

CCCCC(C)(C)[C@H](O)/C=C/[C@H]1[C@H](O)CC(=O)[C@@H]1C/C=C\CCCC(=O)O
1.62 and 1.28: fold change [8, 13]
6230 and 5490: cell count [8, 14]
6170 and 5850: cell count [8, 15]
inactive: outcome [2] | outcome [3] | outcome [7] | fold change [8, 12] 1.01 and 0.939
active: AC50 [1] 13.2 µM | AC50 [4] 14.8 µM | AC50 [5] 14.8 µM | AC50 [10] 18.7 µM | AC50 [6] 14.8 µM

COc1cc(OC)c(/C=C/S(=O)(=O)Cc2ccc(OC)c(NCC(=O)O)c2)c(OC)c1
active: AC50 [1] 0.0934 µM | AC50 [2] 0.935 µM | AC50 [3] 0.0264 µM | AC50 [4] 0.295 µM | AC50 [5] 0.118 µM | AC50 [6] 0.118 µM | IC50 [7] 0.0661 µM | viability ([11]; at 0.000305 µM, OCI-P5x cells, without rucaparib) 75.1% | viability ([11]; at 0.0195 µM, OCI-C5x cells, with rucaparib 10 µM, 100% = cells with rucaparib alone) 91.1% | viability ([11]; at 0.0195 µM, OCI-C5x cells, without rucaparib) 88% | viability ([11]; at 0.0195 µM, OCI-P5x cells, with rucaparib 20 µM, 100% = cells with rucaparib alone) 94.8% | viability ([11]; at 0.0195 µM, OCI-P5x cells, without rucaparib) 61.6% | viability ([11]; at 0.0781 µM, OCI-C5x cells, with rucaparib 10 µM, 100% = cells with rucaparib alone) 53.4% | viability ([11]; at 0.0781 µM, OCI-C5x cells, without rucaparib) 45% | viability ([11]; at 0.0781 µM, OCI-P5x cells, with rucaparib 20 µM, 100% = cells with rucaparib alone) 73.5% | viability ([11]; at 0.0781 µM, OCI-P5x cells, without rucaparib) 23.1% | viability ([11]; at 0.313 µM, OCI-C5x cells, with rucaparib 10 µM, 100% = cells with rucaparib alone) 50.7% | viability ([11]; at 0.313 µM, OCI-C5x cells, without rucaparib) 35.9% | viability ([11]; at 0.313 µM, OCI-P5x cells, with rucaparib 20 µM, 100% = cells with rucaparib alone) 56.6% | viability ([11]; at 0.313 µM, OCI-P5x cells, without rucaparib) 20.6% | viability ([11]; at 1.25 µM, OCI-C5x cells, with rucaparib 10 µM, 100% = cells with rucaparib alone) 37.8% | viability ([11]; at 1.25 µM, OCI-C5x cells, without rucaparib) 32.9% | viability ([11]; at 1.25 µM, OCI-P5x cells, with rucaparib 20 µM, 100% = cells with rucaparib alone) 54.9% | viability ([11]; at 1.25 µM, OCI-P5x cells, without rucaparib) 14.5% | viability ([11]; at 5 µM, OCI-C5x cells, with rucaparib 10 µM, 100% = cells with rucaparib alone) 36.1% | viability ([11]; at 5 µM, OCI-C5x cells, without rucaparib) 29% | viability ([11]; at 5 µM, OCI-P5x cells, with rucaparib 20 µM, 100% = cells with rucaparib alone) 52% | viability ([11]; at 5 µM, OCI-P5x cells, without rucaparib) 12.1%
inactive: viability ([11]; at 0.000305 µM, OCI-C5x cells, with rucaparib 10 µM, 100% = cells with rucaparib alone) 110% | viability ([11]; at 0.000305 µM, OCI-C5x cells, without rucaparib) 120% | viability ([11]; at 0.000305 µM, OCI-P5x cells, with rucaparib 20 µM, 100% = cells with rucaparib alone) 106% | viability ([11]; at 0.00122 µM, OCI-C5x cells, with rucaparib 10 µM, 100% = cells with rucaparib alone) 114% | viability ([11]; at 0.00122 µM, OCI-C5x cells, without rucaparib) 111% | viability ([11]; at 0.00122 µM, OCI-P5x cells, with rucaparib 20 µM, 100% = cells with rucaparib alone) 102% | viability ([11]; at 0.00122 µM, OCI-P5x cells, without rucaparib) 104% | viability ([11]; at 0.00488 µM, OCI-C5x cells, with rucaparib 10 µM, 100% = cells with rucaparib alone) 107% | viability ([11]; at 0.00488 µM, OCI-C5x cells, without rucaparib) 115% | viability ([11]; at 0.00488 µM, OCI-P5x cells, with rucaparib 20 µM, 100% = cells with rucaparib alone) 103% | viability ([11]; at 0.00488 µM, OCI-P5x cells, without rucaparib) 101%
